PubChem BioAssay (NCI)
This is part of a sample that, as a whole, favours compounds with a hit. Of some 83,000 tested, about 20% had one in any assay.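 Growth was measured after 48 h exposure to one concentration of compound in 96-well plates. Values under 10 count as active.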 A number with no mark means an inactive call. Activity calls are given as the source filed them.

Columns and labels:
Assay in all cases: NCI-60 one-dose screen, 48 h (100 = growth as untreated, 0 = no growth, -100 = all killed)
Settings in all cases: 10 µM unless noted
NCI-H23 lung = tested on: NCI-H23 lung
NCI-H322M lung = tested on: NCI-H322M lung
NCI-H460 lung = tested on: NCI-H460 lung
HOP-92 NSCLC = tested on: HOP-92 NSCLC
NCI-H522 lung = tested on: NCI-H522 lung
A549/ATCC NSCLC = tested on: A549/ATCC NSCLC
786-0 renal = tested on: 786-0 renal
COLO 205 colon = tested on: COLO 205 colon
DU-145 prostate = tested on: DU-145 prostate
K-562 leukemia = tested on: K-562 leukemia
MALME-3M melanoma = tested on: MALME-3M melanoma
MDA-MB-231 breast = tested on: MDA-MB-231 breast
RXF 393 renal = tested on: RXF 393 renal
SF-268 CNS = tested on: SF-268 CNS
SF-295 CNS = tested on: SF-295 CNS
SF-539 CNS = tested on: SF-539 CNS
UACC-257 melanoma = tested on: UACC-257 melanoma
M14 melanoma = tested on: M14 melanoma
HCT-15 colon = tested on: HCT-15 colon

Cn1c(=O)n(C)c2cc(CNCCNc3ccnc4cc(Cl)ccc34)ccc21
growth (NCI-H23 lung): 95.3% | growth (NCI-H322M lung): 95.4% | growth (NCI-H460 lung): 2.02% (active) | growth (HOP-92 NSCLC): 55.9% | growth (NCI-H522 lung): 94.9% | growth (A549/ATCC NSCLC): 70.3% | growth (786-0 renal): 1.49% (active) | growth (COLO 205 colon): 55.1% | growth (DU-145 prostate): 74.8% | growth (K-562 leukemia): 5.18% (active) | growth (MALME-3M melanoma): 43.6% | growth (MDA-MB-231 breast): 62.5% | growth (RXF 393 renal): 52.1% | growth (SF-268 CNS): 97.9% | growth (SF-295 CNS): -69.4% (active) | growth (SF-539 CNS): 58.9% | growth (UACC-257 melanoma): -61.8% (active) | growth (M14 melanoma): -52.8% (active) | growth (HCT-15 colon): 9.62% (active)

COC(=O)c1c2c(c(C)[n+]([O-])c1C)C(=O)C(NCc1ccc(F)c(F)c1)=CC2=O
growth (NCI-H23 lung): -5.8% (active) | growth (NCI-H322M lung): 13.4% | growth (NCI-H460 lung): 4.7% (active) | growth (HOP-92 NSCLC): 51.1% | growth (NCI-H522 lung): 22% | growth (A549/ATCC NSCLC): 8.81% (active) | growth (786-0 renal): 48.2% | growth (DU-145 prostate): 42% | growth (K-562 leukemia): 18.4% | growth (MALME-3M melanoma): -70.8% (active) | growth (MDA-MB-231 breast): -2.52% (active) | growth (RXF 393 renal): 32.2% | growth (SF-268 CNS): 12% | growth (SF-295 CNS): 18.2% | growth (SF-539 CNS): 2.45% (active) | growth (UACC-257 melanoma): -30% (active) | growth (M14 melanoma): 4.33% (active) | growth (HCT-15 colon): 6.07% (active)

O=C(NN1C(=O)CSC1c1ccc(Cl)cc1)c1[nH]c2ccc(F)cc2c1-c1ccccc1 (stereo not given)
growth (NCI-H23 lung): 57.8% | growth (NCI-H322M lung): 82.1% | growth (NCI-H460 lung): 5.13% (active) | growth (HOP-92 NSCLC): 46.5% | growth (NCI-H522 lung): 74.4% | growth (A549/ATCC NSCLC): 26.9% | growth (786-0 renal): 65.8% | growth (COLO 205 colon): 13.6% | growth (DU-145 prostate): 77.2% | growth (K-562 leukemia): 28.2% | growth (MALME-3M melanoma): 85.2% | growth (MDA-MB-231 breast): 63.4% | growth (SF-268 CNS): 65.1% | growth (SF-295 CNS): 8.34% (active) | growth (SF-539 CNS): 78.8% | growth (UACC-257 melanoma): 74.4% | growth (M14 melanoma): 57.3% | growth (HCT-15 colon): 55.7%

COc1cc(-c2c3c(c(Br)n2Cc2ccccc2)-c2nc(N)sc2CC3)cc(OC)c1OC
growth (NCI-H23 lung): 98.2% | growth (NCI-H322M lung): 77.7% | growth (NCI-H460 lung): 94% | growth (HOP-92 NSCLC): 76.4% | growth (NCI-H522 lung): 38.4% | growth (A549/ATCC NSCLC): 82.9% | growth (786-0 renal): 86% | growth (COLO 205 colon): 108% | growth (DU-145 prostate): 108% | growth (K-562 leukemia): 47.7% | growth (MALME-3M melanoma): 81% | growth (MDA-MB-231 breast): 68.6% | growth (RXF 393 renal): 90.5% | growth (SF-268 CNS): 88.2% | growth (SF-539 CNS): 98.1% | growth (UACC-257 melanoma): 93.6% | growth (M14 melanoma): 90.3% | growth (HCT-15 colon): 85%

COC(=O)/C(CCC=C(C)C)=C1\[C@@H](OC(C)=O)C[C@@]2(C)[C@H]1CC(=O)N[C@H]1[C@@]3(C)CCNC(=O)[C@@H](C)[C@@H]3CC[C@@]12C
growth (NCI-H23 lung): 99.2% | growth (NCI-H322M lung): 98.3% | growth (HOP-92 NSCLC): 106% | growth (NCI-H522 lung): 96.6% | growth (A549/ATCC NSCLC): 106% | growth (786-0 renal): 96.2% | growth (COLO 205 colon): 109% | growth (DU-145 prostate): 107% | growth (K-562 leukemia): 101% | growth (MALME-3M melanoma): 101% | growth (MDA-MB-231 breast): 102% | growth (RXF 393 renal): 112% | growth (SF-268 CNS): 101% | growth (SF-295 CNS): 101% | growth (SF-539 CNS): 103% | growth (UACC-257 melanoma): 104% | growth (M14 melanoma): 98.5% | growth (HCT-15 colon): 106%

COc1ccccc1CNC(=O)C1c2ccccc2C(=O)N(CC(C)C)C1c1cccs1 (stereo not given)
growth (NCI-H23 lung): 76.6% | growth (NCI-H322M lung): 69.8% | growth (HOP-92 NSCLC): 76% | growth (NCI-H522 lung): 41% | growth (A549/ATCC NSCLC): 60.7% | growth (786-0 renal): 75.1% | growth (COLO 205 colon): 46.1% | growth (DU-145 prostate): 71.2% | growth (K-562 leukemia): 16.4% | growth (MALME-3M melanoma): 46.4% | growth (MDA-MB-231 breast): 19.6% | growth (RXF 393 renal): -2.16% (active) | growth (SF-268 CNS): 65.7% | growth (SF-295 CNS): -33.5% (active) | growth (SF-539 CNS): 63.4% | growth (UACC-257 melanoma): 96.2% | growth (M14 melanoma): 61.6% | growth (HCT-15 colon): 30.8%

COc1cc(NC(=O)CCSc2nc3ccccc3c(=O)n2CCc2ccccn2)cc(OC)c1OC
growth (NCI-H23 lung): 88.3% | growth (NCI-H322M lung): 88.8% | growth (NCI-H460 lung): 83.5% | growth (HOP-92 NSCLC): 89.1% | growth (NCI-H522 lung): 25% | growth (A549/ATCC NSCLC): 84% | growth (786-0 renal): 84.3% | growth (COLO 205 colon): 115% | growth (DU-145 prostate): 103% | growth (K-562 leukemia): 94.8% | growth (MALME-3M melanoma): 59% | growth (MDA-MB-231 breast): 80.2% | growth (RXF 393 renal): 75.2% | growth (SF-268 CNS): 80.8% | growth (SF-295 CNS): 88.4% | growth (SF-539 CNS): 73.7% | growth (UACC-257 melanoma): 93.2% | growth (M14 melanoma): 103% | growth (HCT-15 colon): 96.4%

CC(C)(C)c1ccc(C2CC(=O)C3=C(C2)Nc2ccccc2N(C(=O)c2ccccc2Cl)C3c2ccc(F)cc2)cc1 (stereo not given)
growth (NCI-H23 lung): 3.17% (active) | growth (NCI-H322M lung): -9.78% (active) | growth (NCI-H460 lung): -0.748% (active) | growth (HOP-92 NSCLC): 58.5% | growth (A549/ATCC NSCLC): -3.2% (active) | growth (786-0 renal): 51.8% | growth (COLO 205 colon): -63.5% (active) | growth (DU-145 prostate): 37% | growth (K-562 leukemia): 10.1% | growth (MALME-3M melanoma): -85% (active) | growth (MDA-MB-231 breast): 15.7% | growth (RXF 393 renal): -3.26% (active) | growth (SF-268 CNS): 10.3% | growth (SF-539 CNS): 8.74% (active) | growth (UACC-257 melanoma): -34.1% (active) | growth (M14 melanoma): 5.11% (active) | growth (HCT-15 colon): 19.3%
